Assays:
Format in all cases: functional
Plasmodium falciparum [1] = assay: GSK_TCMDC: Inhibition of Plasmodium falciparum 3D7 in whole red blood cells, using parasite LDH activity as an index of growth. Test compounds present at 2uM
Plasmodium falciparum [2] = assay: GSK_TCMDC: Inhibition of Plasmodium falciparum Dd2 in whole red blood cells, using parasite LDH activity as an index of growth. Test compounds present at 2uM
HepG2 = assay: GSK_TCMDC: Percent inhibition of human HepG2 cell line. Test compounds present at 10uM.

SMILES | Inhibition (Plasmodium falciparum [1]) | Inhibition (Plasmodium falciparum [2]) | Inhibition (HepG2)
CCNc1cc(C(=O)N[C@@H](Cc2ccccc2)[C@H](O)CNC2CCC(C)(C)C2)cc(N2CCCCS2(=O)=O)c1.Cl (stereo partly specified) | 96% | 98% | 3%
CCCCCCCN1CC[C@@H](CCCc2ccnc3ccc(OCCN4CCOCC4)cc23)[C@@H](CC)C1.O=C(O)C(=O)O | 89% | 3% | 14%
COc1cccc(NC(=O)COc2ccc(C(=O)Nc3nc4ccccc4[nH]3)cc2)c1 | 99% | 29% | 19%
O=C(Nc1ccc2c(c1)CCNCC2)Nc1ccc2ccccc2c1.O=C(O)C(F)(F)F | 84% | 23% | 0%
Cl.Clc1cc(Br)ccc1-c1ccc(CNCC2CCNCC2)o1 | 96% | 39% | 100%
CO/C(=C\C=C\c1cc2cc(Cl)c(Cl)cc2[nH]1)C(=O)Nc1ccc(NCCN(C)C)nc1.Cl | 93% | 56% | 27%
Cl.Oc1cccc(Nc2nc(NCC3CCCO3)c3ccccc3n2)c1 (stereo unspecified) | 100% | 87% | 0%
O=C(/C=C/c1ccc(Cl)c(Cl)c1)NCCCCCN1CCCC(CNC(=O)c2sc3ccccc3c2Cl)C1 (stereo unspecified) | 98% | 0% | 42%
COc1ccc(-c2cccc(NC(=O)c3ccc(Cl)cc3)c2)cc1CN1CCNCC1.O=C(O)C(F)(F)F | 96% | 22% | 52%
CCc1ccc(CN2CCC(CNC(=O)c3cc(-c4ccccc4F)cs3)C2)cc1.O=C(O)C(F)(F)F (stereo unspecified) | 100% | 3% | 29%
Cl.O=c1cc(NCCCCNCc2ccc(Br)c(Br)c2)[nH]c2ccccc12 | 98% | 14% | 13%
COc1ccc(NC(=O)c2ccc3[nH]c(-c4ccc(Cl)cc4)cc3c2)cc1OCCN(C)C | 100% | 78% | 32%
Fc1cccc(COc2ccc(Nc3ncnc4sc(C#C[C@H]5CC[C@H](CN6CCOCC6)N5)cc34)cc2Cl)c1 | 92% | 23% | 16%
CO/C(=C\C=C\c1cc2cc(Cl)c(Cl)cc2[nH]1)C(=O)NCCCN1CCN(c2cccc(Cl)c2)CC1 | 100% | 77% | 58%
CC(C)c1sc(-c2ccc(C(C)(C)C)cc2)nc1C(=O)NCCCN1CCCC1=O | 96% | 92% | 0%
CCCc1cc(Cc2cnc(N)nc2N)cc(CCC)c1O.Cl | 96% | 5% | 64%
COc1cccc([C@@H](CC(=O)Nc2cc(C(F)(F)F)ccc2OC)Nc2ccc(C#N)c3ccccc23)c1 | 96% | 53% | 19%
FC(F)(F)c1cc(C(F)(F)F)c2cc(CNCCCNc3nc4ccccc4[nH]3)[nH]c2c1 | 100% | 99% | 99%
Clc1cc(Nc2ncnc3sc(C#Cc4ncc[nH]4)cc23)ccc1OCc1ccccn1 | 100% | 6% | 10%
COc1ccc(Cl)cc1N1CCN(CCCNC(=O)c2ccc(-c3nc4cnccc4[nH]3)c(Br)c2)CC1 | 86% | 15% | 5%
Cc1ccc(C)c(C2CCN(CCCCNC(=O)c3ccc(NC(=O)c4ccc(Cl)cc4)cc3)CC2)c1 | 94% | 13% | 15%
Fc1ccc2[nH]c(-c3ccccc3)nc2c1CN1CCC(N2CCCC2)CC1.O=CO | 100% | 30% | 2%
COc1ccc(CNCc2ccc(-c3ccc(-c4nc5cc(F)ccc5[nH]4)cc3)cc2)cc1.O=C(O)C(F)(F)F | 99% | 83% | 70%
COc1cc(OC)c(NC(=O)C2c3ccccc3C(=O)N(CC(C)C)C2c2cccs2)cc1Cl (stereo unspecified) | 100% | 100% | 9%
Cc1ccc(NC(=O)c2ccc3ncccc3c2)cc1OC1CCN(Cc2ccc(F)cc2)C1.O=C(O)C(F)(F)F (stereo unspecified) | 83% | 28% | 11%
CCN(CC)Cc1cccc(-c2cc3c(-c4ccc(C(=O)O)c(C(C)C)c4)ccnc3[nH]2)c1OC.O=C(O)C(F)(F)F | 99% | 99% | 57%
CN(C)c1ccc(CN2CCCC(CNC(=O)c3ccc(-c4cccc(C(F)(F)F)c4)s3)C2)cc1.O=C(O)C(F)(F)F (stereo unspecified) | 89% | 37% | 32%

Reference: ChEMBL document CHEMBL1157539, “Thousands of chemical starting points for antimalarial lead identification” (Nature, 2010)
